Compound activity deposited in PubChem BioAssay by Sanford-Burnham Center for Chemical Genomics.
KKLEB cytotox: reduces viability of KKLEB cystic fibrosis airway cells; KKLEB CF airway cells viability, ATPlite luminescence, overnight; stronger effect = lower value; cells stimulated with P. aeruginosa culture filtrate; activity change (cytotoxicity), % at 5 µM; 360,000 compounds, 0.36% hits; AID 602141;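 active means corrected activity change at or below -50% at 5 µM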
TROY NFkB inh: inhibitors of TROY-dependent NF-kB signaling | Q293 LMP1-TROYcd NF-kB luciferase reporter, 4 h | inhibition, % at 10 µM | AID 1347056 | 360,000 compounds, 0.98% hits;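 active means compounds whose plate-normalised and pattern-corrected inhibition of the luciferase reporter signal at the single screening dose is 50% or more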
Peg3 promoter: Peg3 promoter activity inhibition; inhibition, % at 20 µM; 360,000 compounds, 1.7% hits; HeLa PEG-Prom luciferase reporter, luminescence, overnight;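 active means inhibition of at least 50% at 20 µM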
CF NFkB inh: blocks PAF-induced NF-kB reporter in cystic fibrosis cells. KKLEB NF-kB-GFP reporter, GFP fluorescence overnight. inhibition, % at 5 µM. 360,000 compounds, 0.86% hits;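 active means at least 50% inhibition at 5 µM, scaled per plate between neutral and stimulator controls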;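 further: PAF is a Pseudomonas aeruginosa culture filtrate used as stimulus; plate controls were PAF-stimulated DMSO wells for no effect and unstimulated DMSO wells for full effect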
HIF-2a inh: inhibitors of HIF-2a; 786-0 RCC cells HIF-2a reporter, luciferase luminescence, overnight; inhibition, % at 18.8 µM; 360,000 compounds, 0.72% hits;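 active means inhibition of the luminescence signal of 40% or more relative to plate controls, in a single-dose primary screen at 18.75 µM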
TWEAK-Fn14 inh: blocks TWEAK-Fn14 interaction in a reporter cell assay | 360,000 compounds, 2% hits | TWEAK-stimulated Fn14 reporter cells, luciferase luminescence, 8 h | inhibition, % at 10 µM; in the data active means inhibition above about 50%
Mdm2-MdmX confirm: confirmation of inhibitors of human Mdm2/MdmX interaction, set 2. shares compounds with HIF-2a inh. inhibition, % at 8 µM. SaOS-2 split-luciferase Mdm2/MdmX complementation, luminescence. 740 compounds, 99% hits;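 active means mean inhibition of the luminescence signal across two replicates at or above 26 percent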
HIF-2a inh conf: confirmation of HIF-2a inhibitors; inhibition, % at 18.8 µM; shares compounds with HIF-2a inh; 1,800 compounds, 56% hits; 786-0 RCC cells, HIF-2a luciferase reporter luminescence, overnight;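 active means mean inhibition across four replicates of at least 40 percent at the single tested concentration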
HIF-1a cs: counter-screen for HIF-2a inhibitors: HIF-1a inhibition in MiaPaCa-2 cells. shares compounds with HIF-2a inh. MiaPaCa-2 HIF-1a luciferase reporter, desferoxamine, overnight. inhibition, % at 18.8 µM. 1,800 compounds, 72% hits. AID 651589;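 active means mean inhibition of the reporter signal across four replicates at the single tested dose of 50% or more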
An asterisk follows results filed as active; . = not tested or not shown. This is a sample that favours compounds with a hit; in the whole collection about 4% have one here.

SMILES | KKLEB cytotox | TROY NFkB inh | Peg3 promoter | CF NFkB inh | HIF-2a inh | TWEAK-Fn14 inh | HIF-2a inh conf | HIF-1a cs | others
COc1ccc2c(c1OC)C(=O)N1c3ccccc3SC21 (stereo not given) | -3.9 | -48.9 | -331.5 | -6.3 | -243.6 | -55.9 | . | .
C=CCOc1ccc(/C=C2/C(=O)ON=C2C)cc1OC | 0.6 | -17.9 | 46.8 | 4.2 | 27.2 | -3.8 | . | .
Cc1ccc(F)c([C@H]2[C@H]3C=CC[C@@H](C)[C@@H]3C(=O)N2Cc2ccccc2)c1 | -13.4 | -21.4 | 30.0 | 46.6 | 42.5* | 14.1 | 30.8 | 21.3
O=C(CSC1=NS(=O)(=O)c2cc(Cl)ccc2N1)Nc1cccc(F)c1 | -3.9 | 13.9 | 1.3 | -4.2 | 9.8 | -7.5 | . | .
CC(C)C(=O)NC(c1cccc([N+](=O)[O-])c1)c1ccc2cccnc2c1O (stereo not given) | -9.0 | -10.7 | 63.4* | 8.3 | 20.4 | 4.5 | . | . | Mdm2-MdmX confirm=88.0*
O=C(Nc1ccc(N2CCCC2)c(Cl)c1)c1ccco1 | 2.0 | -53.2 | -146.6 | -26.2 | -193.7 | -17.7 | . | .
COc1ccc(Br)cc1C(C[N+](=O)[O-])c1c(N)n(C)c(=O)n(C)c1=O (stereo not given) | -7.8 | 33.0 | 67.9* | -8.2 | 58.2* | 45.2 | 20.9 | 86.3*
Cc1ccc2sc(N(CCCN(C)C)C(=O)c3nc4ccccc4s3)nc2c1C | 3.4 | -4.6 | 33.2 | -4.7 | -18.3 | -7.7 | . | .
O=C(Nc1cc2ccccc2oc1=O)c1ccccc1 | -7.9 | 65.8* | 53.5* | -28.0 | 40.0* | 90.3* | 68.3* | 62.7*
CCc1ccc(N=c2c([N+](=O)[O-])nn(-c3ccc4c(c3)OCCO4)n2O)cc1 | 3.7 | 26.4 | -165.4 | -9.6 | -118.8 | 25.7 | . | .
COC1(OC)C(/C=C/c2ccc(C)cc2)C(C#N)(C#N)C1(OC)OC (stereo not given) | -11.2 | -19.9 | 21.6 | 19.1 | 43.3* | 26.7 | 6.8 | 65.4*
O=C(CCl)N1N=C(c2cccs2)CC1c1ccco1 (stereo not given) | -18.0 | 0.8 | 40.8 | 15.9 | 18.6 | 66.9* | . | . | Mdm2-MdmX confirm=103.2*
CCC(Sc1nc2n[nH]c(C)c2c(=N)n1-c1ccc(C)c(Cl)c1)C(=O)N1CCOCC1 (stereo not given) | -15.8 | 2.2 | 36.2 | 8.7 | 40.6* | 5.6 | 9.6 | 70.2*
Cc1nc([N+](=O)[O-])c(Br)n1Cc1ccc(Cl)c(Cl)c1 | -46.5 | 30.8 | 103.7* | 86.3* | 70.4* | 81.3* | 28.5 | 102.0*
Cc1cc(N2CCCCC2)nc(NCc2ccccc2)n1 | -19.9 | 26.0 | 38.0 | 6.0 | 47.3* | 24.9 | 18.1 | 60.3*
Cc1sc2ncnc(Nc3ccc(N4CCOCC4)cc3)c2c1-c1ccccc1 | -14.3 | 1.3 | 29.2 | 23.8 | 45.4* | 25.0 | 23.8 | 79.1*
COc1cc2c(cc1OC)C(C)N(C(=O)CCc1c[nH]c3ccccc13)CC2 (stereo not given) | -12.1 | 1.4 | 25.3 | 8.2 | 7.5 | -3.3 | . | .
Cc1cc(C)c(C)c(OCC(=O)O/N=C(\N)c2ccccn2)c1 | 7.6 | -36.6 | -87.3 | 1.4 | -102.8 | -31.5 | . | .
O=C(O)CCCNS(=O)(=O)c1ccc2ccccc2c1 | -5.8 | -0.3 | 16.6 | -1.5 | 22.9 | -3.9 | . | .
Oc1ccccc1N=Nc1nc(-c2ccccc2)c(-c2ccccc2)[nH]1 | 2.4 | 21.2 | 48.7 | 81.4* | 17.3 | 32.5 | . | . | Mdm2-MdmX confirm=86.7*
O=C(NCCc1cccs1)C(c1ccccc1)c1ccccc1 | -2.8 | -2.6 | 4.0 | -10.1 | 1.6 | 7.2 | . | .
O=C(COc1ncnc2sccc12)NC1CCCCC1 | -9.0 | 2.3 | -54.0 | -3.7 | -20.8 | -12.4 | . | .
Cn1c(=O)c([N+](=O)[O-])c(Cl)c2ccccc21 | -50.2* | 22.9 | 105.5* | 72.1* | 96.9* | -21.0 | 82.8* | 105.8*
